Measured values taken from PubChem BioAssay (NCI).
This is part of a sample that, as a whole, favours compounds with a hit. Of some 83,000 tested, about 20% had one in any assay.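 The endpoint reported here, percent growth, reads 100 for growth as untreated, 0 for no net growth and -100 for all cells dead.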 Calls of active or inactive are those of the source. How the source made its calls: active means growth percent below 10; inactive means the rest.

What was measured:
Test in all cases: NCI-60 one-dose screen, 48 h (100 = growth as untreated, 0 = no growth, -100 = all killed)
Conditions in all cases: 10 µM
NCI-H23 lung = system: NCI-H23 lung
NCI-H226 lung = system: NCI-H226 lung
NCI-H322M lung = system: NCI-H322M lung
HOP-62 NSCLC = system: HOP-62 NSCLC
NCI-H460 lung = system: NCI-H460 lung
HOP-92 NSCLC = system: HOP-92 NSCLC
NCI-H522 lung = system: NCI-H522 lung
A549/ATCC NSCLC = system: A549/ATCC NSCLC
786-0 renal = system: 786-0 renal
COLO 205 colon = system: COLO 205 colon
DU-145 prostate = system: DU-145 prostate
K-562 leukemia = system: K-562 leukemia
MDA-MB-231 breast = system: MDA-MB-231 breast
RXF 393 renal = system: RXF 393 renal
SF-268 CNS = system: SF-268 CNS
SF-295 CNS = system: SF-295 CNS
SF-539 CNS = system: SF-539 CNS
UACC-257 melanoma = system: UACC-257 melanoma
M14 melanoma = system: M14 melanoma

Measured: growth

O=C(OCC1OC(n2cc(C(F)(F)F)c(=O)[nH]c2=O)CC1OC(=O)c1ccc([N+](=O)[O-])cc1)c1ccc([N+](=O)[O-])cc1 (stereo not drawn)
active: M14 melanoma -17.6%
inactive: NCI-H23 lung 90.9% | NCI-H226 lung 72.5% | NCI-H322M lung 91.2% | HOP-62 NSCLC 75.9% | NCI-H460 lung 31.2% | HOP-92 NSCLC 69.9% | NCI-H522 lung 76.6% | A549/ATCC NSCLC 69.6% | 786-0 renal 18.9% | COLO 205 colon 87.8% | DU-145 prostate 30.3% | K-562 leukemia 62% | MDA-MB-231 breast 95.3% | RXF 393 renal 80.3% | SF-268 CNS 55.6% | SF-295 CNS 63.5% | SF-539 CNS 18.3% | UACC-257 melanoma 38.4%

COc1cc([C@@H]2c3cc4c(cc3[C@H](SC(=N)N)[C@H]3COC(=O)[C@H]23)OCO4)cc(OC)c1OC
inactive: NCI-H23 lung 13.7% | NCI-H322M lung 13% | HOP-62 NSCLC 51.4% | HOP-92 NSCLC 68.5% | A549/ATCC NSCLC 18.3% | 786-0 renal 10.3% | K-562 leukemia 13.8% | RXF 393 renal 27.1% | SF-268 CNS 30.3% | UACC-257 melanoma 57.1% | M14 melanoma 16.9%
active: NCI-H226 lung 0.754% | NCI-H460 lung 5.84% | NCI-H522 lung -7.12% | COLO 205 colon -67.2% | DU-145 prostate 6.78% | MDA-MB-231 breast -5.46% | SF-295 CNS -20.4% | SF-539 CNS -22.5%

Nc1cc2c(cc1Cl)-c1ccc(Cl)cc1C2=O
inactive: NCI-H23 lung 98.3% | NCI-H226 lung 105% | NCI-H322M lung 103% | HOP-62 NSCLC 90.2% | NCI-H460 lung 96.6% | HOP-92 NSCLC 78.1% | NCI-H522 lung 90.3% | A549/ATCC NSCLC 85.7% | 786-0 renal 103% | COLO 205 colon 95.1% | DU-145 prostate 105% | K-562 leukemia 89.9% | MDA-MB-231 breast 82.5% | RXF 393 renal 131% | SF-268 CNS 93.8% | SF-295 CNS 115% | SF-539 CNS 78.2% | UACC-257 melanoma 103% | M14 melanoma 104%

CCCCCCCCCCCCCC[n+]1ccc(C)cc1
active: NCI-H23 lung -19% | NCI-H322M lung 5.57% | HOP-62 NSCLC -39.2% | NCI-H460 lung -74.1% | HOP-92 NSCLC -49.7% | NCI-H522 lung -11.8% | A549/ATCC NSCLC -30.5% | 786-0 renal -3.94% | COLO 205 colon -89.9% | DU-145 prostate 5.11% | K-562 leukemia 9.19% | MDA-MB-231 breast -40.2% | RXF 393 renal -19.6% | SF-268 CNS -32.4% | SF-295 CNS -67.1% | SF-539 CNS -33.5% | UACC-257 melanoma -21.6% | M14 melanoma -72.7%
inactive: NCI-H226 lung 31.7%

COc1ccc(/C(=C/c2cc(OC)c(OC)cc2[N+](=O)[O-])C(=O)O)cc1
inactive: NCI-H23 lung 103% | NCI-H226 lung 101% | NCI-H322M lung 118% | HOP-62 NSCLC 94.1% | NCI-H460 lung 110% | HOP-92 NSCLC 97.2% | NCI-H522 lung 107% | A549/ATCC NSCLC 108% | 786-0 renal 106% | COLO 205 colon 127% | DU-145 prostate 124% | K-562 leukemia 94.6% | MDA-MB-231 breast 96.7% | RXF 393 renal 126% | SF-268 CNS 111% | SF-295 CNS 121% | SF-539 CNS 99.6% | UACC-257 melanoma 118% | M14 melanoma 104%

Cn1c(=O)c2[nH]c(C(O)c3ccc(Cl)cc3)nc2n(C)c1=O (stereo not drawn)
inactive: NCI-H23 lung 98.8% | NCI-H226 lung 103% | NCI-H322M lung 111% | HOP-62 NSCLC 94.7% | NCI-H460 lung 100% | HOP-92 NSCLC 76.1% | NCI-H522 lung 96.7% | A549/ATCC NSCLC 96.3% | 786-0 renal 98.6% | COLO 205 colon 102% | DU-145 prostate 104% | K-562 leukemia 113% | MDA-MB-231 breast 100% | RXF 393 renal 120% | SF-268 CNS 104% | SF-295 CNS 104% | SF-539 CNS 105% | UACC-257 melanoma 97.7% | M14 melanoma 90.6%

Cn1c(N)c(N=Cc2ccccc2)c(=O)n(C)c1=O
inactive: NCI-H23 lung 103% | NCI-H226 lung 108% | NCI-H322M lung 114% | HOP-62 NSCLC 96.3% | NCI-H460 lung 114% | HOP-92 NSCLC 102% | NCI-H522 lung 101% | A549/ATCC NSCLC 105% | 786-0 renal 103% | COLO 205 colon 106% | DU-145 prostate 124% | K-562 leukemia 95.8% | MDA-MB-231 breast 98.8% | RXF 393 renal 121% | SF-268 CNS 110% | SF-295 CNS 124% | SF-539 CNS 119% | UACC-257 melanoma 108% | M14 melanoma 98.7%

COc1ccc2c(c1)/C(=C/c1cc(OC)c(OC)c(OC)c1)C(=O)N2C
inactive: NCI-H23 lung 34.2% | NCI-H226 lung 19.3% | NCI-H322M lung 39.5% | HOP-62 NSCLC 57.5% | A549/ATCC NSCLC 14.5% | 786-0 renal 29.4% | MDA-MB-231 breast 20.9%
active: NCI-H460 lung -6.11% | HOP-92 NSCLC -7.03% | NCI-H522 lung -15.1% | COLO 205 colon -36.8% | DU-145 prostate -0.621% | K-562 leukemia 0.985% | RXF 393 renal -60.8% | SF-268 CNS 0.418% | SF-295 CNS -30.1% | SF-539 CNS -22% | UACC-257 melanoma -6.05% | M14 melanoma 8.46%

COc1cc(-c2n/c(=C\c3c(O)[nH]c4ccccc34)cc3c2=Nc2ccccc2-3)cc(OC)c1OC
active: NCI-H460 lung 3.31% | NCI-H522 lung -7.72% | A549/ATCC NSCLC 9.21% | COLO 205 colon -49.2% | K-562 leukemia 6.57% | RXF 393 renal -22.3% | SF-295 CNS 8.6% | SF-539 CNS 1.21% | M14 melanoma -5.09%
inactive: NCI-H23 lung 22.9% | NCI-H226 lung 22% | NCI-H322M lung 47.3% | HOP-62 NSCLC 41.4% | HOP-92 NSCLC 22.9% | 786-0 renal 16.7% | DU-145 prostate 11.5% | MDA-MB-231 breast 10.8% | SF-268 CNS 19.3% | UACC-257 melanoma 56.2%

O=C(NNC(=O)c1ccncc1)Nc1ccc([N+](=O)[O-])cc1
inactive: NCI-H23 lung 94.7% | NCI-H226 lung 115% | NCI-H322M lung 105% | HOP-62 NSCLC 97% | NCI-H460 lung 105% | HOP-92 NSCLC 103% | NCI-H522 lung 88.5% | A549/ATCC NSCLC 106% | 786-0 renal 107% | COLO 205 colon 112% | DU-145 prostate 105% | K-562 leukemia 75.8% | MDA-MB-231 breast 109% | RXF 393 renal 124% | SF-268 CNS 106% | SF-295 CNS 99.1% | SF-539 CNS 94% | UACC-257 melanoma 116% | M14 melanoma 116%

COc1cc(NS(C)(=O)=O)ccc1Nc1c2ccc(Cl)cc2nc2c(OC)cccc12
active: NCI-H23 lung -23.6% | NCI-H226 lung -37.4% | HOP-62 NSCLC -14.3% | NCI-H460 lung -46.9% | NCI-H522 lung -6.02% | A549/ATCC NSCLC -7.09% | 786-0 renal -39.5% | DU-145 prostate -43.6% | RXF 393 renal -11.3% | SF-268 CNS 9.76% | SF-539 CNS -53.8%
inactive: NCI-H322M lung 57.5% | HOP-92 NSCLC 14.5% | COLO 205 colon 34.3% | K-562 leukemia 13.4% | MDA-MB-231 breast 62.6% | SF-295 CNS 14.5% | UACC-257 melanoma 34.2% | M14 melanoma 14.1%

COC(=O)c1ccc(Cn2ccc(=O)[nH]c2=O)cc1
inactive: NCI-H23 lung 105% | NCI-H226 lung 103% | NCI-H322M lung 116% | HOP-62 NSCLC 106% | NCI-H460 lung 114% | HOP-92 NSCLC 99.3% | NCI-H522 lung 93.2% | A549/ATCC NSCLC 105% | 786-0 renal 80.5% | COLO 205 colon 113% | DU-145 prostate 105% | K-562 leukemia 113% | MDA-MB-231 breast 99.4% | RXF 393 renal 108% | SF-268 CNS 119% | SF-295 CNS 109% | SF-539 CNS 83.8% | UACC-257 melanoma 112% | M14 melanoma 102%
